Assay results taken from PubChem BioAssay AID743325 (National Center for Advancing Translational Sciences (NCATS), 2014).
Active and inactive are the calls of the source. Calls come from the whole dose curve. Square brackets hold non-standard residues; d marks the D form. Peptide text beside a SMILES is read from it. Orn = NCCC[C@H](N)C(=O)O

Assay: qHTS profiling of Chloroquine Analogs as inhibitors of Plasmodium falciparum (3D7) proliferation
Details: activity change, negative = inhibition: at 28.7 µM (top of the series) unless noted
Excerpt: Plasmodium falciparum is a virulent malarial parasite that kills 1-2 million people worldwide each year. Transmitted by mosquitoes, the sporozoite form of the parasite enters the blood stream to infect hepatocytes, where they become merozoites that infect red blood cells (erythrocytes). Within erythrocytes, merozoites begin a […] cycle of growth and division, after which the parasite is released to infect new red blood cells. Gametocytes, which form within erythrocytes as well, circulate in the bloodstream and are ingested by the mosquito, thereby completing the life cycle. To profile malarial isolates for differential chemical responses and to identify inhibitors of malarial growth, an assay that measures P. falciparum growth and replication within erythrocytes was employed. This assay uses a DNA binding fluorescent dye (SYBR Green) to detect parasite DNA following cell lysis. Because mature erythrocytes lack DNA, only Plasmodium-derived DNA is detected.
The SYBR Green viability assay was adapted from a method described previously (Plouffe et al., 2008). For screening 3 ul culture medium was dispensed into 1536 well black clear bottom plates (Aurora Biotechnologies) using a Multidrop Combi (Thermo Fisher Scientific Inc.), 23 nL compounds in DMSO were added by a pin tool (Kalypsys), and 5 ul of erythrocytes infected with P. falciparum (0.3% parasitemia, 2.5% hematocrit final concentration) were added. The plates were incubated at 37 C in a humidified incubator in 5% CO2 for 72 h, and 2 ul lysis buffer (20 mM Tris HCl, 10 mM EDTA, 0.16% saponin, 1.6% triton X, 10X SYBR Green I supplied as 10,000X […] by Invitrogen) was added to each well. The plates were mixed for 25 sec with gentle shaking and incubated overnight at room temperature in the dark. The following morning, fluorescence intensity at 485(14) nm excitation and 535(25) nm emission wavelengths was measured on an EnVision (Perkin Elmer) plate reader. Plate reads were normalized relative to the control inhibitor (0.29 uM artemisinin) and vehicle (DMSO) wells present on each plate and then corrected by an algorithm using vehicle-only control plates at the beginning and end of the compound plate stack.

| Structure (SMILES) | activity change, negative = inhibition | Potency |
| --- | --- | --- |
| O=C(O)c1cn(C2CC2)c2cc(N3CCNCC3)c(F)cc2c1=O | -11.8% (inactive) | – |
| C[C@@H]1Cc2c([nH]c3cc(Cl)c(F)cc23)[C@]2(N1)C(=O)Nc1ccc(Cl)cc12 | -101% | – |
| O=C(C[C@@H]1NCCC[C@@H]1O)Cn1cnc2ccccc2c1=O | – | 2.7 nM (active) |
| C=C[C@@H]1CN2CC[C@@H]1C[C@H]2[C@H](O)c1ccnc2ccc(OC)cc12 | -98.6% | – |
| CCN(CC)CCCC(C)Nc1ccnc2cc(Cl)ccc12 (stereo not given) | -99% | – |
| CC[C@@H](C)[C@H]1O[C@]2(CC[C@H]1C)C[C@@H]1C[C@@H](CC=C(C)[C@@H](O[C@H]3C[C@H](OC)[C@@H](O[C@H]4C[C@H](OC)[C@@H](O)[C@H](C)O4)[C@H](C)O3)[C@@H](C)C=CC=C3CO[C@@H]4[C@H](O)C(C)=C[C@@H](C(=O)O1)[C@]34O)O2 | -99.9% | – |
| CCCC(=O)O[C@]1(C(=O)CCl)[C@H](C)C[C@@H]2[C@H]3CCC4=CC(=O)C=C[C@]4(C)[C@@]3(F)C(=O)C[C@@]21C | -101% | – |
| Cc1nc2c(C#N)cccc2n1-c1ccc(C(=O)NC2CC2)s1 | -100% | – |
| CC(C)C[C@@H]1NC(=O)[C@H](CCCN)NC(=O)[C@H](C(C)C)NC(=O)[C@@H]2CCCN2C(=O)[C@@H](Cc2ccccc2)NC(=O)[C@H](CC(C)C)NC(=O)[C@H](CCCN)NC(=O)[C@H](C(C)C)NC(=O)[C@@H]2CCCN2C(=O)[C@@H](Cc2ccccc2)NC1=O (cyclo(V[Orn]L[dF]PV[Orn]L[dF]P)) | -102% | – |
| O[C@H](c1cc(C(F)(F)F)nc2c(C(F)(F)F)cccc12)[C@H]1CCCCN1 | 193% [at 14.2 µM] (inactive) | – |
| CC(=O)O[C@@]12CO[C@@H]1C[C@H](O)[C@@]1(C)C(=O)[C@H](O)C3=C(C)[C@@H](OC(=O)[C@H](O)[C@@H](NC(=O)OC(C)(C)C)c4ccccc4)C[C@@](O)([C@@H](OC(=O)c4ccccc4)[C@H]21)C3(C)C | 177% (inactive) | – |
| COc1cc2c(Nc3ccc(NC(=O)c4ccccc4)cc3)ncnc2cc1OCCCN1CCOCC1 | -100% | – |
| COc1cc(NC(C)CCCN)c2ncccc2c1 (stereo not given) | – | 902 nM (active) |
| COC(=O)C1C2CC3c4[nH]c5cc(OC)ccc5c4CCN3CC2CC(OC(=O)c2cc(OC)c(OC)c(OC)c2)C1OC (stereo not given) | -101% [at 57.5 µM] | – |
| O=CN(O)CCCP(=O)(O)O | – | 530 nM (active) |
| CCN(CC)CCOCCOC(=O)C(CC)(CC)c1ccccc1 | 31.7% (inactive) | – |
| C[C@@H]1[C@@H](C(=O)C[C@H]2O[C@@H]3O[C@]4(C)CC[C@@H]5[C@H](C)CC[C@@H]([C@H]2C)[C@@]35OO4)O[C@@H]2O[C@]3(C)CC[C@H]4[C@H](C)CC[C@@H]1[C@@]24OO3 | – | 1.7 nM (active) |
| Cc1cccc(C)c1OCC(N)C(C)C (stereo not given) | -97.7% | – |
| C[C@H]1[C@@H](CCC(=O)Nc2ccc(F)cc2)O[C@@H]2O[C@]3(C)CC[C@@H]4[C@H](C)CC[C@@H]1[C@@]24OO3 | -100% | – |
| CC[C@H]1OC(=O)[C@H](C)[C@@H](O[C@H]2C[C@@](C)(OC)[C@@H](O)[C@H](C)O2)[C@H](C)[C@@H](O[C@@H]2O[C@H](C)C[C@H](N(C)C)[C@@H]2O)[C@](C)(O)C[C@@H](C)CN(C)[C@H](C)[C@@H](O)[C@]1(C)O | – | 9430 nM (active) |

| Structure (SMILES) | activity change, negative = inhibition | Potency |
| --- | --- | --- |
| C[C@@H]1[C@@H](CC(C[C@H]2O[C@@H]3O[C@]4(C)CC[C@@H]5[C@H](C)CC[C@@H]([C@H]2C)[C@@]35OO4)C(=O)NCc2ccc(F)cc2)O[C@@H]2O[C@]3(C)CC[C@H]4[C@H](C)CC[C@@H]1[C@@]24OO3 (stereo not given in full) | -101% | – |
| C[C@H]1Cc2c([nH]c3cc(Cl)c(F)cc23)[C@@]2(N1)C(=O)Nc1ccc(Cl)cc12 | -101% | – |
| CCN(CC)CCOc1ccc2c(=O)c3ccc(Cl)cc3n(CCN(CC)CC)c2c1 | -101% | – |
| CCCCN(CCCC)CC(O)c1cc(Cl)cc2c1-c1ccc(Cl)cc1C2=Cc1ccc(Cl)cc1 (stereo not given) | -97.1% | – |
| CN(C)CCOC(c1ccccc1)c1ccccc1 | -8.32% (inactive) | – |
| Cc1oncc1C(=O)Nc1ccc(C(F)(F)F)cc1 | 171% (inactive) | – |
| CC(CNC1CCCCC1)OC(=O)c1ccccc1 (stereo not given) | 9.78% [at 14.2 µM] (inactive) | – |
| Oc1cc(Cl)ccc1Oc1ccc(Cl)cc1Cl | – | 1880 nM (active) |
| CCCCN(CCCC)CCC(O)c1cc2c(Cl)cc(Cl)cc2c2cc(C(F)(F)F)ccc12 (stereo not given) | – | 5.1 nM (active) |
| CN([C@@H](Cc1ccc(OS(=O)(=O)c2cccc3cnccc23)cc1)C(=O)N1CCN(c2ccccc2)CC1)S(=O)(=O)c1cccc2cnccc12 | – | 237 nM (active) |
| CCCC[C@@H]1C[C@@H](C(=O)NC([C@H](C)Cl)[C@H]2O[C@H](S)[C@H](O)[C@@H](O)[C@@H]2O)N(C)C1 (stereo not given in full) | -71.5% (inactive) | – |
| COCC(=O)O[C@]1(CCN(C)CCCc2nc3ccccc3[nH]2)CCc2cc(F)ccc2[C@@H]1C(C)C | -102% | – |
| CC(C)(C)c1cc(O)c(CN)c(C(C)(C)C)c1 | – | 168 nM (active) |
| C=CCON=C(C[C@H]1O[C@@H]2O[C@]3(C)CC[C@@H]4[C@H](C)CC[C@@H]([C@H]1C)[C@@]24OO3)[C@H]1O[C@@H]2O[C@]3(C)CC[C@H]4[C@H](C)CC[C@@H]([C@@H]1C)[C@@]24OO3 | -102% | – |
| CCc1ccc(OCc2ccccc2C(=O)Nc2ccc3nc(C)cc(N)c3c2)cc1 | -101% | – |
| C[C@@H]1[C@@H](CC(C[C@H]2O[C@@H]3O[C@]4(C)CC[C@@H]5[C@H](C)CC[C@@H]([C@H]2C)[C@@]35OO4)C[S+](=O)([O-])c2ccc(COC(=O)N(C)C)cc2)O[C@@H]2O[C@]3(C)CC[C@H]4[C@H](C)CC[C@@H]1[C@@]24OO3 (stereo not given in full) | 188% (inactive) | – |
| Clc1ccc(COC(Cn2ccnc2)c2ccc(Cl)cc2Cl)c(Cl)c1 (stereo not given) | -97.6% [at 14.2 µM] | – |
| Cc1cccc(C)c1OCC(=O)N[C@@H](Cc1ccccc1)[C@@H](O)C[C@H](Cc1ccccc1)NC(=O)[C@H](C(C)C)N1CCCNC1=O | -99.8% | – |
| Cc1cccc(C)c1NC(=O)C(C)N (stereo not given) | -9.46% [at 14.2 µM] (inactive) | – |
| CSc1cccc(NC(=O)CC[C@H]2O[C@@H]3O[C@]4(C)CC[C@H]5[C@H](C)CC[C@@H]([C@@H]2C)[C@@]35OO4)c1 | – | 21.1 nM (active) |
